The record followed here is PubChem BioAssay (NCATS).

Assay [1] can be described thus: qHTS Assay for Identifying Gametocytocidal Compounds (AID 743244).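 Note: actives lower the fluorescent signal which means gametocytes are killed.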 The following applies: P. falciparum 3D7 stage III-V gametocytes, alamarBlue, 72 h; max response: stronger effect = lower value. The essentials:
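3D7 gametocytes, stages III–V, 20,000/well; cpd 72 h, 37 °C/5% CO2; + alamarBlue 24 h; fluor. Ex 525/Em 598.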
(Quantitative high-throughput screening tests each substance at several concentrations.)

Assay [2] in a line: qHTS assay to identify small molecule inhibitors of chordoma cells - UCH-1 (AID 1259355). Note: nearly all actives have a fitted effect of over 55% in size. The essentials: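 A 48hr growth-inhibition format: each drug tested at 15 concentrations together with added auranofin, camptothecin, doxorubicin, rubitecan and topotecan, with cell viability quantified as CellTiter-Glo luminescence.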
A short description of assay [3]: qHTS assay to identify small molecule inhibitors of chordoma cells - UCH-2 (AID 1259356). Note: series mostly up to about 46 µM.
The nature of assay [4]: P-glycoprotein substrates identified in KB-8-5-11 adenocarcinoma cell line, qHTS therapeutic library screen (AID 1346987). Note: nearly all actives have a fitted effect of over 65% in size. Note: potency is the fitted concentration of half-maximal effect. The following applies: outcome: dose series up to 44.5 µM unless noted. The method in brief:
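In this qHTS, P-gp-rich KB-8-5-11 cells received library compounds across a concentration range. Viability was quantified by luminescence after 72 h at 37 degree C.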

“And” between values parts separate entries of the source, which are not always exact repeats. Identical values can stand only once. Inconclusive results are not listed. A number with no mark means an inactive call. The source made the active and inactive calls. Calls come from the whole dose curve; as a rule, active = well fitted curve in the direction sought with a large enough effect; inconclusive = small, poorly fitted or top-dose-only effect, or another doubt; inactive = no such curve, though single readings can be large; an effect the other way counts as inactive or inconclusive.
% is set by controls: 0 for no effect and ±100 for the full control effect.

For the molecule `Cc1ccc(S(=O)(=O)NC(=O)N[C@@H](C)Cc2ccccc2)cc1`, the max response in assay [1] was 23.6%. The Potency result in assay [2], in assay [3] and in assay [4] was “inactive” in each case.

Regarding `O=C1c2ccccc2CN2C(=O)c3ccccc3CN12`, in assay [1], the max response was 10.5%. The Potency result in assay [2], in assay [3] and in assay [4] was “inactive” each time.

For `CC(=O)OCC(=O)[C@@]1(O)CC[C@H]2[C@@H]3CCC4=CC(=O)CC[C@]4(C)C3=CC[C@@]21C`, the max response in assay [1] was -8.18%. Also, the Potency entry in assay [2], in assay [3] and in assay [4] was “inactive” throughout.

Consider `CC(=O)OCC1=C(C(=O)O)N2C(=O)[C@@H](NC(=O)Cc3ccccc3)[C@H]2SC1`, for which, in assay [1], the max response is 7.9%. In addition, the Potency result in assay [2], in assay [3] and in assay [4] was “inactive” each time.

Consider `CC(=C\c1ccccc1)/C=C1/SC(=S)N(CC(=O)O)C1=O`, for which the max response in assay [1] is 8.93%. Also, the Potency result in assay [2], in assay [3] and in assay [4] was “inactive” throughout.

As for `N[C@H](CC(=O)O)C(=O)O`, the max response in assay [1] was 2.16%. The Potency result in assay [2], in assay [3] and in assay [4] was “inactive” each time.

Regarding `CC[C@@H](C)[C@H](N)C(=O)O`, in assay [1], the max response is -5.92%. The Potency entry in assay [2], in assay [3] and in assay [4] was “inactive” each time.

As for `COC(=O)CC[C@H](N)C(=O)O`, the max response in assay [1] was -4.69%. In addition, the Potency result in assay [2], in assay [3] and in assay [4] was “inactive” each time.

On to `CCCCC(O)c1ccccc1` (stereo unspecified), for which the max response in assay [1] is -2.26%. The Potency result in assay [2], in assay [3] and in assay [4] was “inactive” throughout.

For the molecule `OC[C@H]1OC([S-])[C@H](O)[C@@H](O)[C@@H]1O.[Au+]` (stereo partly specified), the max response in assay [1] is -13.3%. Besides, the Potency entry in assay [2], in assay [3] and in assay [4] was “inactive” each time.

On to `CCCCCCCCCCCCCC(=O)OCC(COP(=O)([O-])OCC[N+](C)(C)C)OC(=O)CCCCCCCCCCCCC` (stereo unspecified), for which, in assay [1], the max response was 8.75%. The Potency entry in assay [2], in assay [3] and in assay [4] was “inactive” in each case.

Consider `CS(=O)(=O)OCC(O)C(O)COS(C)(=O)=O` (stereo unspecified), for which, in assay [1], the max response was -2.1%. Also, the Potency result in assay [2], in assay [3] and in assay [4] was “inactive” each time.

`CCC(Oc1ccccc1)C(=O)N[C@@H]1C(=O)N2[C@@H]1SC(C)(C)[C@@H]2C(=O)O` (stereo partly specified): the max response in assay [1] was 14.1%. For the same molecule, the Potency entry in assay [2], in assay [3] and in assay [4] was “inactive” in each case.

As for `Cc1ncc(C[n+]2csc(CCOP(=O)(O)OP(=O)(O)O)c2C)c(N)n1`, the max response in assay [1] was 0.908%. The Potency entry in assay [2], in assay [3] and in assay [4] was “inactive” in each case.

Take `C[C@@H]1O[C@@H](OC[C@H]2O[C@@H](Oc3c(-c4ccc(OCCO)c(OCCO)c4)oc4cc(OCCO)cc(O)c4c3=O)[C@H](O)[C@@H](O)[C@@H]2O)[C@H](O)[C@H](O)[C@H]1O`: the max response in assay [1] was 6.8%. The Potency result in assay [2], in assay [3] and in assay [4] was “inactive” throughout.

In the case of `O=C(NNCS(=O)(=O)O)c1ccncc1`, the max response in assay [1] was -7.51%. The Potency entry in assay [2], in assay [3] and in assay [4] was “inactive” throughout.

As for `NC(=O)[C@H]1O[C@@H](O)[C@H](O)[C@@H](O)[C@@H]1O`, in assay [1], the max response is -1.37%. Also, the Potency entry in assay [2], in assay [3] and in assay [4] was “inactive” each time.

Regarding `CC(=O)Nc1ccc(NC(=S)NC(=O)c2ccc(C(C)(C)C)cc2)cc1`, the max response in assay [1] is -8.07%. In addition, the Potency entry in assay [2] and in assay [3] was “inactive” throughout. Moreover, the Potency in assay [4] is 6.51 µM (active) and 9.2 µM (active).

Turning to `CC(C)c1nc(N(C)S(C)(=O)=O)nc(-c2ccc(F)cc2)c1/C=C/C(O)CC(O)CC(=O)O` (stereo unspecified), the max response in assay [1] was 12%. Also, the Potency entry in assay [2], in assay [3] and in assay [4] was “inactive” each time.

Take `COc1ccc2cc([C@H](C)CO)ccc2c1`: in assay [1], the max response was 13.6%. In addition, the Potency entry in assay [2], in assay [3] and in assay [4] was “inactive” each time.

As for `O=C(O)c1ccc(NC(=O)[C@H](Cc2ccc(O)cc2)NC(=O)c2ccccc2)cc1`, the max response in assay [1] is 0.0398%. Further, the Potency entry in assay [2], in assay [3] and in assay [4] was “inactive” throughout.

Take `CCOC(=O)c1c[nH]c2cc(OCC(C)C)c(OCC(C)C)cc2c1=O`: the max response in assay [1] was -10.7%. Besides, the Potency result in assay [2], in assay [3] and in assay [4] was “inactive” in each case.

Turning to `NC(Cc1ccccc1)C(=O)O` (stereo unspecified), the max response in assay [1] is 3.95%. The Potency entry in assay [2], in assay [3] and in assay [4] was “inactive” each time.

Turning to `[O]=[Bi][O][Bi]=[O]`, in assay [1], the max response was 11.3%. For the same molecule, the Potency result in assay [2], in assay [3] and in assay [4] was “inactive” in each case.

On to `S=C=Nc1ccc(N=C=S)cc1`, for which the max response in assay [1] is -17.1%. Further, the Potency result in assay [2], in assay [3] and in assay [4] was “inactive” each time.

As to `C=CCCCCCCCCC(=O)OC`, in assay [1], the max response was 16.7%. Moreover, the Potency result in assay [2], in assay [3] and in assay [4] was “inactive” throughout.

With `O=C(O)COc1ccc(CCNS(=O)(=O)c2ccccc2)s1`, the max response in assay [1] was -5.07%. For the same molecule, the Potency result in assay [2], in assay [3] and in assay [4] was “inactive” throughout.

Take `CCCCCCCCCCCCCCCCCCOCC(COP(=O)([O-])OCC[N+](C)(C)C)OC` (stereo unspecified): the max response in assay [1] is 3.69%. The Potency entry in assay [2], in assay [3] and in assay [4] was “inactive” each time.

On to `OC[C@H]1O[C@@H](O[C@H]2[C@H](O)[C@@H](O)[C@H](O)O[C@@H]2CO)[C@H](O)[C@@H](O)[C@@H]1O`, for which, in assay [1], the max response was 2.58%. Also, the Potency result in assay [2], in assay [3] and in assay [4] was “inactive” in each case.
